# “And” between values parts separate entries of the source, which are not always exact repeats. Equal entries are not always repeated. Results filed as inconclusive are left out. The source made the active and inactive calls. Unless noted, no rule for the calls is given here.
# Columns and labels:
# [1] = liver-stage malaria parasite growth inhibition, primary screen, cell-based, HepG2, luciferase luminescence, HepG2 viability (AID 624349; in the data active = parasite load remaining mostly below about 12%, no sharp cut-off; inactive = mostly above about 10%;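 also: 100% = mean of DMSO negative control wells on the same plate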); settings: P. berghei liver stage in HepG2, luciferase luminescence, concentration not given here; parasite load remaining: stronger effect = lower value; viability: measured here: HepG2 viability without parasites
# [2] = differential killing of epithelial or mesenchymal cells, primary screen, imaging, PC-3E GFP, TEM4-18 mCherry, co-culture (AID 1345086;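 active = compounds killing one labelled cell type while sparing the other, by normalised counts and ratio limits, not self-fluorescent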;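 also: cells exposed to compound for 72 h before imaging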;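 as to red/green cell ratio (normalised): normalised mesenchymal count divided by normalised epithelial count so high means epithelial killing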); settings: imaging cell counts, at 1 µM
# [3] = sensitizers of A549 cells to miR-34 induction, primary screen, imaging, A549 dox-inducible miR-34, nuclei and caspase counts (AID 1347080;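 active = compounds whose cell count with miR-34 switched on is under 0.7 times the count with it off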); settings: A549 miR-34 inducible, Hoechst nuclei count, 48 h
# [4] = target: NAD(+) hydrolase SARM1 (Homo sapiens) (UniProt Q6SZW1); assay: SARM1 TIR NADase inhibitors, cell lysate, NAD-Glo luminescence (AID 1508614;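 active = compound whose remaining NAD level is above about 45 nM, limit read from the data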;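 also: higher remaining NAD means stronger inhibition of SARM1 NADase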); settings: SAM-TIR HEK293T lysate NADase, at 1 µM, stronger effect = higher value
# [5] = target: Mitogen-activated protein kinase 7 (Homo sapiens) (UniProt Q13164); assay: ERK5 transactivation activators in reporter cells, primary screen, cell-based, HTS (AID 1508626;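 active = luciferase signal above three times the same-plate solvent-only control wells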;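 also: luciferase driven by Gal4-ERK5 fusion binding five Gal4 sites before minimal TATA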); settings: HeLa Gal4-ERK5 transactivation, 18 h, at 5 µM, stronger effect = higher value
# [6] = circadian clock period modulators, cell-based, LOPAC library, luminescence reporter (AID 2774); settings: circadian reporter cells, at 7 µM, actives lie on both sides;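 also: values are relative to mean of DMSO wells on each plate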
# [7] = test system: Hepatitis C virus NS3 helicase; assay: HCV NS3 helicase inhibitors, primary screen, biochemical, fluorescence polarization, LOPAC1280 library (AID 687035; in the data active = inhibition above about 37%); settings: Purified HCV NS3 helicase, Cy5-dT15 ssDNA binding fluorescence polarization; stronger effect = higher value; concentration not given here
# [8] = Cy5 fluorescence quenching or enhancement artefacts, artefact control for HCV NS3 helicase inhibitor project, biochemical, LOPAC1280 (AID 687037); settings: Cy5-DNA-NS3h complex fluorescence interference counterscreen
# [9] = test system: Aerobactin synthetase IucA (Klebsiella pneumoniae); assay: IucA aerobactin synthetase inhibitors, biochemical, Tocris library, absorbance (AID 1345561); settings: purified IucA enzyme assay, absorbance (OD) read-out; stronger effect = lower value;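 tested at 8 µM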;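 also: 100% = enzyme without compound and 0% = no enzyme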
# [10] = test system: Aerobactin synthetase IucA (Klebsiella pneumoniae, hypervirulent); assay: IucA enzyme inhibition, biochemical, LOPAC library, absorbance readout (AID 1346212); settings: IucA enzyme assay, absorbance (OD) readout; stronger effect = lower value;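 tested at 8 µM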;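 also: 100% = no compound wells and 0% = no enzyme wells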
# [11] = phospholipid biosynthesis inhibitors in animal cells, primary screen, cell-based, LOPAC library, screen 4 (AID 1347384); settings: phospholipid biosynthesis inhibition screen, at 10 µM
# [12] = viability rescue of complex I mutant cybrids, primary screen, cell-based, galactose medium, ATP luminescence (AID 1645843;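 active = z-score of at least 1.8 in each of two replicates, scored against plate mean and spread of sample wells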;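 also: positive z means more ATP and so rescue of galactose-driven cybrid death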); settings: complex I mutant cybrid cells, 72 h, stronger effect = higher value
# [13] = growth inhibition of DIPG glioma cells, dose response, cell-based, SU-DIPG-XIII, MIPE4.0, CellTiter-Glo, qHTS (AID 1347061; cut-off not given, nearly all actives have AC50 up to about 37 µM;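 also: cells exposed to compound for 48 hours before readout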); settings: SU-DIPG-XIII viability, CellTiter-Glo ATP luminescence
# [14] = growth inhibition of DIPG glioma cells, dose response, cell-based, JHH-DIPG-1, MIPE4.0, CellTiter-Glo, qHTS (AID 1347062; cut-off not given, nearly all actives have AC50 up to about 27 µM); settings: JHH-DIPG-1 viability, CellTiter-Glo ATP luminescence
# [15] = growth inhibition of DIPG glioma cells, dose response, cell-based, SU-DIPG-IV, MIPE4.0, CellTiter-Glo, qHTS (AID 1347063; cut-off not given, nearly all actives have AC50 up to about 30 µM;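 also: compound exposure lasted 48 hours before the viability readout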); settings: SU-DIPG-IV viability, CellTiter-Glo ATP luminescence
# [16] = SU-DIPG-VI glioma cell viability, MIPE4.0 library, CellTiter-Glo luminescence, qHTS (AID 1347066; cut-off not given, nearly all actives have AC50 up to about 30 µM;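 also: cells exposed to compound for 48 hours before readout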); settings: CellTiter-Glo ATP luminescence
# [17] = measured here: relative caspase fold change +Dox/-Dox
# [18] = measured here: total cells with miR-34 induction, stronger effect = lower value
# [19] = measured here: total cells without miR-34 induction
# Chain of Mitogen-activated protein kinase 7 (Homo sapiens) (Q13164 whole entry, looked up, the tested form may be a part): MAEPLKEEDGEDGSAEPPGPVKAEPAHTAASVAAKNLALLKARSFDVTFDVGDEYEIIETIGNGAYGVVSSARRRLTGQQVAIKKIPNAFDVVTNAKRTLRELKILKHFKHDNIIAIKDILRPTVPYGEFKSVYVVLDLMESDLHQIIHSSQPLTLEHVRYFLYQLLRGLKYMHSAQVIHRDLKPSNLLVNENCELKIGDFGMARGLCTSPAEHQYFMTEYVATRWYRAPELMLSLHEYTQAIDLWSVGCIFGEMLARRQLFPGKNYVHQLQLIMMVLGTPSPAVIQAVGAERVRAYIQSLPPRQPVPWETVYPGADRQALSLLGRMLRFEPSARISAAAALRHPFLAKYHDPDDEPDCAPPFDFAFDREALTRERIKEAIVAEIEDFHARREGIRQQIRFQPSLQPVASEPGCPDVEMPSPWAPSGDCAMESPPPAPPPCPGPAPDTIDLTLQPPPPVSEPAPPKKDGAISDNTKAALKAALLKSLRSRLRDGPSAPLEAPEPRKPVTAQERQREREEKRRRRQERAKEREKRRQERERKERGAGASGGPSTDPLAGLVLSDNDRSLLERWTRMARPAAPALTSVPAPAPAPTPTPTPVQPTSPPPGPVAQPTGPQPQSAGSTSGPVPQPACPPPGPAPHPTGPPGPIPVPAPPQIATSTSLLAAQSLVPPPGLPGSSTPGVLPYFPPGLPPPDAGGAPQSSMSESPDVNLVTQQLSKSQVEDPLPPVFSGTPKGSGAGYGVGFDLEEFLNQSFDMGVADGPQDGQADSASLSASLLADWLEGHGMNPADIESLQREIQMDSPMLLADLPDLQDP
# Chain of NAD(+) hydrolase SARM1 (Homo sapiens) (Q6SZW1 whole entry, looked up, the tested form may be a part): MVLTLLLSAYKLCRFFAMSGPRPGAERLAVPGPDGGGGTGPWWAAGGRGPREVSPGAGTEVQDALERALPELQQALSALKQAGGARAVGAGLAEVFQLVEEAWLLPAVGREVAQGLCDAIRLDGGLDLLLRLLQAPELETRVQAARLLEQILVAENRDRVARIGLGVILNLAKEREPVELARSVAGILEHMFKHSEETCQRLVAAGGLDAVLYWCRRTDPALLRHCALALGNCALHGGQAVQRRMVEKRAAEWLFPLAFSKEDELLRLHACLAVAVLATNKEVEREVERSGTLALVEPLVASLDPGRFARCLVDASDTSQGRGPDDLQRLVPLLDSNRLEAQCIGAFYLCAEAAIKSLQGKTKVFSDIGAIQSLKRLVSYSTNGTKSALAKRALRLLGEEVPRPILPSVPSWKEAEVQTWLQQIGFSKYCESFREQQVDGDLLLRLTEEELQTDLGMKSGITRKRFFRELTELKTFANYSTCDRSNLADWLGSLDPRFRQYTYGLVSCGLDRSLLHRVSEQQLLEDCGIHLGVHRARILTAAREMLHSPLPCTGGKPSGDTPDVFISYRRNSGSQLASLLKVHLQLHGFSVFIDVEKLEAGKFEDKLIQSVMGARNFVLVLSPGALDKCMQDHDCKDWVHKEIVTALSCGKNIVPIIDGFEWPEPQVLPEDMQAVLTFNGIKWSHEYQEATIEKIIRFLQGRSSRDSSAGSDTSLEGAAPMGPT
compound,measurement,setting,value
COC(=O)C(c1ccccc1)C1CCCCN1 (configuration not stated),parasite load remaining,[1],51.8% (inactive)
same,viability,[1],106%
same,red/green cell ratio (normalised),[2]; actives lie on both sides,0.97 (inactive)
same,normalised cell number,[2]; measured here: epithelial PC-3E GFP cell survival,1.07
same,normalised cell number,[2]; measured here: mesenchymal TEM4-18 mCherry cell survival,1.04
same,fold change,[3]; stronger effect = lower value,0.909 (inactive)
same,fold change,[3]; [17],3.99
same,cell count,[3]; [18],12600
same,cell count,[3]; [19],13900
same,remaining NAD,[4],10 nM (inactive)
same,luciferase signal,[5],44 AU (inactive)
C#CCOC(=O)C1=CCCN(C)C1,period change,[6],-0.055 h (inactive)
same,inhibition,[7],-1% (inactive)
same,fluorescence ratio (interference),[8],1 (inactive)
same,remaining activity,[9],105% (inactive)
same,remaining activity,[10],121% (inactive)
same,fold change,[3]; stronger effect = lower value,1.05 (inactive)
same,fold change,"[3]; stronger effect = lower value, cell number ratio, induced over uninduced",0.926 (inactive)
same,fold change,[3]; [17],1.99 and 0.981
same,cell count,[3]; [18],10200 and 8480
same,cell count,[3]; [19],9640 and 9160
same,outcome,[11],inactive
same,z-score,[12],-0.93 (inactive) and -0.57 (inactive)
Oc1ccc2c3c1O[C@H]1c4[nH]c5c(c4C[C@@]4(O)[C@@H](C2)N(CC2CC2)CC[C@]314)C[C@@]1(O)[C@H]2Cc3ccc(O)c4c3[C@@]1(CCN2CC1CC1)[C@H]5O4,period change,[6],-0.025 h (inactive)
same,inhibition,[7],-2% (inactive)
same,fluorescence ratio (interference),[8],1 (inactive)
same,remaining activity,[9],103% (inactive)
same,remaining activity,[10],120% (inactive)
same,outcome,[13],inactive
same,outcome,[14],inactive
same,outcome,[15],inactive
same,outcome,[16],inactive
same,fold change,[3]; stronger effect = lower value,1.09 (inactive) and 0.956 (inactive)
same,fold change,[3]; [17],1.04 and 0.836
same,cell count,[3]; [18],10400 and 9420
same,cell count,[3]; [19],9540 and 9850
same,z-score,[12],0.855 (inactive) and 1.22 (inactive)

# — PubChem BioAssay
